# Measurements from PubChem BioAssay.
# Calls of active or inactive are those of the source.
# Columns and labels:
# [1] = binders of probe aFSTL3 on microarray, primary screen, stem cell growth factor project, biochemical, small-molecule microarray, fluorescence 635/667 (AID 1064); conditions: higher = more signal;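 note: measures binding of the biotinylated anti-FSTL3 antibody to printed compounds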
# [2] = binders from COS7 lysate, DM2A8 probe, primary screen, torsin A project, cell lysate, small-molecule microarray, fluorescence 635/667 (AID 1065); conditions: higher = more signal, COS7 lysate expressing mutant human TOR1A
# [3] = binders of probe aFGF2 on microarray, primary screen, stem cell growth factor project, biochemical, small-molecule microarray, fluorescence 635/667 (AID 1067); conditions: higher = more signal;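 note: measures binding of biotinylated aFGF2 protein to printed compounds on slides; z-score merges feature fluorescence and signal-to-noise across triplicate slides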
# [4] = binders of probe aFGF10 on microarray, primary screen, stem cell growth factor project, biochemical, small-molecule microarray, fluorescence 635/667 (AID 1071); conditions: higher = more signal;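 note: score merges 667 nm spot intensity and signal to noise from triplicate slides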
# [5] = target: Neurogenic locus notch homolog protein 2 (Homo sapiens) (UniProt Q04721); assay: Notch2 binders on small-molecule microarrays, primary screen, biochemical, small-molecule microarray, 635 nm fluorescence, stem cell growth factors (AID 1073); conditions: Notch2 binding, higher = more signal
# Chain of Neurogenic locus notch homolog protein 2 (Homo sapiens) (Q04721 whole entry, looked up, canonical isoform): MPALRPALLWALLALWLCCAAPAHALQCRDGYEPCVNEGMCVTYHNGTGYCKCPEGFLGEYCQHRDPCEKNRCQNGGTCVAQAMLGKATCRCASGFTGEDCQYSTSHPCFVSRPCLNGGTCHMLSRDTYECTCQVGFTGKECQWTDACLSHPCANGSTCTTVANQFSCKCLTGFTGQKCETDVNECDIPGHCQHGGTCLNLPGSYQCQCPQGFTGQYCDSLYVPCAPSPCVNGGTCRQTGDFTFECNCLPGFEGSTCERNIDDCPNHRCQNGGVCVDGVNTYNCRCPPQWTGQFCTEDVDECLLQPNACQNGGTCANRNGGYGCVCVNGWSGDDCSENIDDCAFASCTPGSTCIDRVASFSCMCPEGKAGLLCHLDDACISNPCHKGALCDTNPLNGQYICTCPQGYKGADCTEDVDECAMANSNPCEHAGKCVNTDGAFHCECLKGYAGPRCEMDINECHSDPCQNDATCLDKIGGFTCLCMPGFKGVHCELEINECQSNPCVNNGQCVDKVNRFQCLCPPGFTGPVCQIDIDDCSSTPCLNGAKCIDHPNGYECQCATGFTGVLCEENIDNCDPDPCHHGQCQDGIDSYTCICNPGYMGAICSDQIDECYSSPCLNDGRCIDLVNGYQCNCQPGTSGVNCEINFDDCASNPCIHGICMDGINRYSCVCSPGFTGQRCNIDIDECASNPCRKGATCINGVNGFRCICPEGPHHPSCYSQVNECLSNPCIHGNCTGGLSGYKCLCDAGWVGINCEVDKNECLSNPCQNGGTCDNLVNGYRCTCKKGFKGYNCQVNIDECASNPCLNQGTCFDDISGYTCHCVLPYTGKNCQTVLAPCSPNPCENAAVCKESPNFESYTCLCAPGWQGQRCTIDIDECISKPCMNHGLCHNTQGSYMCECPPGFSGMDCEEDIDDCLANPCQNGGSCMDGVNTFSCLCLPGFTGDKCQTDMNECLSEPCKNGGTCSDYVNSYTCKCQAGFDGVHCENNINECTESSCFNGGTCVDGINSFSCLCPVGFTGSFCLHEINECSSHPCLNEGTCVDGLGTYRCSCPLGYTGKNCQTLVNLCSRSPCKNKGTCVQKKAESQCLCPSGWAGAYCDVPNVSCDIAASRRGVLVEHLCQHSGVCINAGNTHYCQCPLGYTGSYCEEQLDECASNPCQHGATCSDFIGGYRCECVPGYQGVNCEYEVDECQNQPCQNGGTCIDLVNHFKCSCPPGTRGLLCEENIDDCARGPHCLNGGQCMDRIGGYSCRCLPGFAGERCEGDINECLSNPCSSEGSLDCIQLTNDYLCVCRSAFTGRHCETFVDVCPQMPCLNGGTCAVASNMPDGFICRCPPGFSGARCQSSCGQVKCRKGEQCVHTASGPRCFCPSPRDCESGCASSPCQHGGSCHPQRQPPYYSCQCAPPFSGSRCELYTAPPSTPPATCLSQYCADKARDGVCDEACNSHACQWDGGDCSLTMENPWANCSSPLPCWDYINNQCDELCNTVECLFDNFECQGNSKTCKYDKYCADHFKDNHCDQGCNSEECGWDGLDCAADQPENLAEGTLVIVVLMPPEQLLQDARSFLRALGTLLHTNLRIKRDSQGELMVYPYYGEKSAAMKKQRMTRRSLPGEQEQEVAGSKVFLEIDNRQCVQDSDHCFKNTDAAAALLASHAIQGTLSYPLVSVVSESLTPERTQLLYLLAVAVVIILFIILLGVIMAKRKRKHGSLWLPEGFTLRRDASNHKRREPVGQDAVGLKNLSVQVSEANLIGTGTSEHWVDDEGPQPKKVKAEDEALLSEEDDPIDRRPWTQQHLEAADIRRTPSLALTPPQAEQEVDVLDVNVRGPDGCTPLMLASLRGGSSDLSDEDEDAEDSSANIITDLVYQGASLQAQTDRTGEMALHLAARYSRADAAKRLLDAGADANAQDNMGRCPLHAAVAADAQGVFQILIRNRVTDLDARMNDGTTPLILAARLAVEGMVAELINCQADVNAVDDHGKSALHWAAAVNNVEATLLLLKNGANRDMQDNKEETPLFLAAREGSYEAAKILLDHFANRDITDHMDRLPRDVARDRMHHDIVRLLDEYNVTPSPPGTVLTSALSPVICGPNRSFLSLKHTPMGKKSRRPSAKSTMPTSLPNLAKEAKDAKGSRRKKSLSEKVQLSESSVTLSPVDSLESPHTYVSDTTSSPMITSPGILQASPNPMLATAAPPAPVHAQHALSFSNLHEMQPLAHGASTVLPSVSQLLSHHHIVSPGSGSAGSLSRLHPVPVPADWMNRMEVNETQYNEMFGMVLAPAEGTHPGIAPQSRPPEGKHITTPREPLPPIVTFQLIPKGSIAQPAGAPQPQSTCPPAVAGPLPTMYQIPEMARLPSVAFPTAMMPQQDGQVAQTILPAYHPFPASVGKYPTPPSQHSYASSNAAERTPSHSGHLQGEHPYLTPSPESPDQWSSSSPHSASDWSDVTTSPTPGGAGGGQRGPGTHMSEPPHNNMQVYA
# [6] = target: Pro-neuregulin-1, membrane-bound isoform (Homo sapiens) (UniProt Q02297); assay: NRG1 binders on small-molecule microarrays, primary screen, psychiatric disease protein project, biochemical, small-molecule microarray, fluorescence 635/667 (AID 1075); conditions: NRG1 binding, 635 nm fluorescence, higher = more signal;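 note: score combines 667 nm spot fluorescence with signal to noise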
# Chain of Pro-neuregulin-1, membrane-bound isoform (Homo sapiens) (Q02297 whole entry, looked up, the tested form may be a part, canonical isoform): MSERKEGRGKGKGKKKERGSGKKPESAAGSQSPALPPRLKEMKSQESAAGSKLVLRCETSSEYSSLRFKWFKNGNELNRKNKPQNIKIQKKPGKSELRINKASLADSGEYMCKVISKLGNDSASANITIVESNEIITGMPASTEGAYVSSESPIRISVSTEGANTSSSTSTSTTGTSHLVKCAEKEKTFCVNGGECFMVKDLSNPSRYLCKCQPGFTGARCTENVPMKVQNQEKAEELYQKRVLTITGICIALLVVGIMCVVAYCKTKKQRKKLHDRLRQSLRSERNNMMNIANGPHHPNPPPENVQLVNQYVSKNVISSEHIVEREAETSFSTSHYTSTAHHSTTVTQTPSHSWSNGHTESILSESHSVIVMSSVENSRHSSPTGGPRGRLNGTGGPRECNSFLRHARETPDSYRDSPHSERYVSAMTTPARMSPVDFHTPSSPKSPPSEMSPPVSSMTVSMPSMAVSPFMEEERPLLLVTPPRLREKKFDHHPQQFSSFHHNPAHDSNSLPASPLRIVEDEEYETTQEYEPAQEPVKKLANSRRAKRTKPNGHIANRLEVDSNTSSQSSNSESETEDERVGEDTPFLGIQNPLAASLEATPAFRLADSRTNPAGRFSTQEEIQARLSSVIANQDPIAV
# [7] = system: Neuregulin-1 EGF-like domain; assay: binders of neuregulin-1 EGF-like domain, primary screen, biochemical, small-molecule microarray, 635 nm fluorescence (AID 1081); conditions: small-molecule microarray binding, higher = more signal;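 note: binding of the protein to compounds printed on small-molecule microarray slides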
# [8] = FRG1 promoter luciferase signal modulators, primary screen, FRG1 inhibition for FSHD, cell-based, C2C12 myotubes, firefly/Renilla luciferase, luminescence (AID 1084); conditions: higher = more signal, called active from +8 up or from −8 down
# [9] = binders of probe aFST on microarray, primary screen, stem cell growth factor project, biochemical, small-molecule microarray, fluorescence 635/667 (AID 1086); conditions: higher = more signal;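 note: score merges 667 nm fluorescence with signal-to-noise of each printed compound spot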
# [10] = binders of probe aHhip on microarray, primary screen, stem cell growth factor project, biochemical, small-molecule microarray, fluorescence 635/667 (AID 1087); conditions: higher = more signal;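 note: score merges spot fluorescence at 667nm with spot signal to noise ratio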
# [11] = system: PRMT1 (protein arginine N-methyltransferase 1); assay: PRMT1 binders on small-molecule microarrays, primary screen, biochemical, small-molecule microarray, 635 nm fluorescence (AID 1088); conditions: small-molecule microarray binding, higher = more signal;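 note: binding of Prmt1 protein to compounds spotted on small-molecule microarray slides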
# [12] = yeast growth modulation, basal conditions, primary screen, YJM789 clinical isolate, OD600, 24 h (AID 1089);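 note: growth of clinical yeast isolate S. cerevisiae YJM 789 seeded 1000 cells per well; test concentration not given here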; conditions: S. cerevisiae YJM789 growth, higher = more signal, called active from +8 up or from −8 down
# [13] = fission yeast growth modulation, primary screen, strain 972, OD600, 24 h, no modulator (AID 1090);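 note: basal condition with compound alone and no growth modifier present; test concentration not given here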; conditions: S. pombe 972 growth, higher = more signal, called active from +8 up or from −8 down
# [14] = S. cerevisiae growth modulation with rapamycin, primary screen, strain BY4716, OD600, 96 h (AID 1091); conditions: higher = more signal, called active from +8 up or from −8 down; note: test concentration not given here
# [15] = target: Torsin-1A-interacting protein 2 (Homo sapiens) (UniProt Q8NFQ8); assay: LULL1 binders on small-molecule microarray, primary screen, cell lysate, human LULL1 lysate, 635/667 nm fluorescence (AID 1092); conditions: hLULL1 lysate binding, 635 nm fluorescence, higher = more signal;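 note: probe is lysate of COS7 cells overexpressing human LULL1; score merges per-feature 667 nm fluorescence with signal-to-noise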
# Chain of Torsin-1A-interacting protein 2 (Homo sapiens) (Q8NFQ8 whole entry, looked up): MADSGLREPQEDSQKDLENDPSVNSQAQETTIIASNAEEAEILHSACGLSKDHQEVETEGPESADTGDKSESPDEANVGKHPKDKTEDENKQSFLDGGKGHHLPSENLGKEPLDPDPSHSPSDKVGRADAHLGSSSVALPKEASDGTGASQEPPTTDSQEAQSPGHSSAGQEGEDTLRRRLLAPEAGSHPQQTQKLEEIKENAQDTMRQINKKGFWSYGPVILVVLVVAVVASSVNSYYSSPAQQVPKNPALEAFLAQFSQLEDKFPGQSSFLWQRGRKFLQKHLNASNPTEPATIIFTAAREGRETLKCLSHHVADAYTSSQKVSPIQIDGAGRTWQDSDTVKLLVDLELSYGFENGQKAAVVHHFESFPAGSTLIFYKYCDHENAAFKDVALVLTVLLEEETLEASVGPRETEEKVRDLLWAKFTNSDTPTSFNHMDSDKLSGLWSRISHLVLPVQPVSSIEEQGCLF
# [16] = E. coli growth modulation, two-sided OD650, primary screen, E. coli filamentation project, strain DRC41, 24 h (AID 1093); conditions: OD650, 24 h, higher = more signal, called active from +8 up or from −8 down;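 note: MC1000 strain lacking acrAB efflux and sulA so SOS filamentation is blocked; test concentration not given here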
# [17] = small-molecule microarray binders of probe aLefty2, primary screen, biochemical, biotinylated probe, 635/667 nm fluorescence (AID 1094); conditions: higher = more signal;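 note: score merges spot fluorescence near 667 nm with spot signal-to-noise ratio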
# [18] = system: Noggin (protein binding on small-molecule microarray); assay: Noggin binders on small-molecule microarray, primary screen, biochemical, 635/667 nm fluorescence (AID 1095); conditions: 635 nm fluorescence, higher = more signal;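 note: score merges 667 nm feature fluorescence with signal to noise over triplicate slides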
# [19] = target: Neurogenic locus notch homolog protein 3 (Homo sapiens) (UniProt Q9UM47); assay: NOTCH3 binders on small-molecule microarray, primary screen, biochemical, 635/667 nm fluorescence (AID 1096); conditions: NOTCH3 binding, 635 nm fluorescence, higher = more signal
# [20] = small-molecule microarray binders of probe aEGFR, primary screen, biochemical, biotinylated probe, 635/667 nm fluorescence (AID 1097); conditions: higher = more signal;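 note: probe is a biotinylated anti-EGFR antibody binding compounds printed on slides; score combines fluorescence near 667 nm and signal to noise of each spot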
structure (smiles),measurement,setting,value
O=c1n(-c2ccccc2)c(=O)n2n1CC(COc1ccccc1)=C([C@H](O)CCc1ccccc1)[C@@H]2CO,composite z-score,[1],-0.333
same,composite z-score,[2],-0.0765
same,composite z-score,[3],-0.141
same,composite z-score,[4],0.265
same,composite z-score,[5],0.094
same,composite z-score,[6],-0.153
same,composite z-score,[7],0.0463
same,z-score,[8],-2.53 (inactive)
same,composite z-score,[9],0.0915
same,composite z-score,[10],-0.318
same,composite z-score,[11],0.17
same,z-score,[12],-1.33 (inactive)
same,z-score,[13],-1.79 (inactive)
same,z-score,[14],-0.868 (inactive)
same,composite z-score,[15],-0.173
same,z-score,[16],2.68 (inactive)
same,composite z-score,[17],-0.153
same,composite z-score,[18],0.701
same,composite z-score,[19],-0.196
same,composite z-score,[20],-0.08
O=C1OCC=C[C@H]2OC34C=CCN(c5ccc(Cl)cc5)C(=O)[C@H]3N(CCO)C(=O)[C@@H]4[C@@H]12 (stereo not given in full),composite z-score,[1],0.601
same,composite z-score,[2],-0.515
same,composite z-score,[3],-0.147
same,composite z-score,[4],-0.0609
same,composite z-score,[5],-1.09
same,composite z-score,[6],-0.0774
same,composite z-score,[7],1.04
same,z-score,[8],0.782 (inactive)
same,composite z-score,[9],-0.915
same,composite z-score,[10],-0.137
same,composite z-score,[11],0.197
same,z-score,[12],-0.23 (inactive)
same,z-score,[13],-0.846 (inactive)
same,z-score,[14],0.0595 (inactive)
same,composite z-score,[15],2.87
same,z-score,[16],-0.297 (inactive)
same,composite z-score,[17],-0.286
same,composite z-score,[18],-2.04
same,composite z-score,[19],-0.368
same,composite z-score,[20],-0.321
C=C(COC)C(=O)CC[C@@H](OC(=O)c1cccnc1)c1ccc(OCCO)cc1,composite z-score,[1],0.193
same,composite z-score,[2],0.112
same,composite z-score,[3],-0.172
same,composite z-score,[4],0.182
same,composite z-score,[5],1.02
same,composite z-score,[6],0.403
same,composite z-score,[7],1.49
same,z-score,[8],-1.32 (inactive)
same,composite z-score,[9],0.343
same,composite z-score,[10],-0.0237
same,composite z-score,[11],1.2
same,z-score,[12],-10.9 (active)
same,z-score,[13],-20.4 (active)
same,z-score,[14],-3.62 (inactive)
same,composite z-score,[15],0.204
same,z-score,[16],-0.653 (inactive)
same,composite z-score,[17],0.0047
same,composite z-score,[18],0.992
same,composite z-score,[19],0.431
same,composite z-score,[20],0.167
CCOC(=O)C1CCCCN1 (stereo not given),composite z-score,[1],0.267
same,composite z-score,[2],0.0953
same,composite z-score,[3],0.119
same,composite z-score,[4],0.989
same,composite z-score,[5],0.931
same,composite z-score,[6],0.153
same,composite z-score,[7],0.765
same,z-score,[8],-0.102 (inactive)
same,composite z-score,[9],0.74
same,composite z-score,[10],1.96
same,composite z-score,[11],1.08
same,z-score,[12],-0.0725 (inactive)
same,z-score,[13],0.438 (inactive)
same,z-score,[14],0.363 (inactive)
same,composite z-score,[15],1.16
same,z-score,[16],-0.0508 (inactive)
same,composite z-score,[17],0.697
same,composite z-score,[18],0.458
same,composite z-score,[19],0.738
same,composite z-score,[20],0.641
